A selection: hits, their analogues and other compounds. The true share with any hit is near 12%.
HCV inhibitor: qHTS Assay for Inhibitors of Hepatitis C Virus (HCV); Potency, µM (titrated, usually from 41.8 µM), hits mostly inhibitors; Huh7.5.1 HCVcc-Cre infection, luciferase reporter, 44 h; 340,000 tested, 3.4% active
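1,000 cells/well; 4 h culture; + compound; + HCVcc-Cre (~0.5 moi); 44 h; luciferase substrate, RT 15 min; read 15 sec.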
Pf growth 48h: Primary qHTS for delayed death inhibitors of the malarial parasite plastid, 48 hour incubation | P. falciparum luciferase growth in erythrocytes, 48 h | Potency, µM (highest dose often 28.7 µM), actives largely listed as inhibitors | 310,000 tested, 5.9% active | AID 504832, 2011
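A one-generation exposure of luciferase-tagged malaria parasites in RPMI 1640/Albumax erythrocyte culture, 37 C and 5% CO2. Inhibition is inferred from decreased luminescence after adding detection reagent.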
Pf growth 96h: Primary qHTS for delayed death inhibitors of the malarial parasite plastid, 96 hour incubation | P. falciparum luciferase reporter growth, 96 h | 320,000 tested, 6.9% active | Potency, µM (highest dose often 28.7 µM), usual class: inhibitors | AID 504834, 2011
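Cell-based qHTS: luciferase-tagged P. falciparum in erythrocytes (2% hematocrit, 0.05% parasitemia final) incubated with compounds for 96 hours, 37 C, 5% CO2; luciferase detection reagent then added and luminescence measured.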
SARS PLpro yeast: qHTS of Yeast-based Assay for SARS-CoV PLP; 330,000 tested, 0.19% active; Potency, µM (top dose mostly 32.9 µM), hits mostly activators; S. cerevisiae expressing SARS-CoV PLpro, growth rescue; calls by dose curve; note: nearly all actives have a fitted effect of over 55% in size
NS1 function inh: qHTS Assay for Inhibitors of Influenza NS1 Protein Function; Potency, µM (doses to about 46.1 µM); 270,000 tested, 0.4% active; AID 2326, 2010; calls by dose curve; note: actives are rising curves; nearly all actives have a fitted effect of over 50% in size
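Compounds were scored for reversing the slow growth caused by influenza A NS1 in S. cerevisiae, measured by optical density at 600 nm. Assay medium contained 2% galactose at pH 6.0; NS1-free yeast of the same strain were the positive control.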
AMA1-RON2 inh: qHTS for Inhibitors of AMA1-RON; Towards Development of Antimalarial Drug Lead: Primary Screen. Plasmodium falciparum AMA1 (3D7) - RON2 peptide interaction. AlphaScreen AMA1-biotinylated RON2 peptide binding. Potency, µM (highest dose often 58.2 µM), most hits filed as inhibitors. 360,000 tested, 0.2% active. AID 720542, 2013; note: nearly all actives have a fitted effect of over 45% in size
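AMA1 (3D7) with his tag at 25 nM final met compounds first, then biotinylated RON2 peptide at 25 nM; detection used donor plus acceptor beads, 10 µg/mL apiece, read by AlphaScreen after 30 min at room temperature.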
Each line names hits and unclear results; the compound was inactive in the other large screens. Unless noted, calls come from the whole dose curve; as a rule, active = well fitted curve in the direction sought with a large enough effect; inconclusive = small, poorly fitted or top-dose-only effect, or another doubt; inactive = no such curve, though single readings can be large; an effect the other way counts as inactive or inconclusive.

COC(=O)[C@@]12CCCCN1[C@H](c1ccc(-c3ccc(OC)cc3)cc1)[C@@H]1C(=O)N(C)C(=O)[C@@H]12	Pf growth 48h inconclusive (no result: NS1 function inh)
COc1ccc(C2c3c(ccc4ccccc34)Oc3ncn4nc(Cc5ccc(OC)c(OC)c5)nc4c32)cc1 (stereo unspecified)	Pf growth 48h inconclusive, Pf growth 96h inconclusive (no result: AMA1-RON2 inh)
CCOc1ccc(/C=C/C(=O)c2cc(Br)ccc(=O)c2O)cc1	HCV inhibitor inconclusive, Pf growth 48h 10.4µM, Pf growth 96h 9.28µM, AMA1-RON2 inh inconclusive
CC(C)C[C@@H]1NC(=O)[C@H](Cc2ccc(O)cc2)NC(=O)[C@H](CCC(N)=O)NC(=O)c2cc([N+](=O)[O-])cc(I)c2NCC[C@@H](C(N)=O)NC1=O	none (no result: AMA1-RON2 inh)
CC(NC(=O)c1ccco1)C(=O)N1CCN(c2cccc(C(F)(F)F)c2)CC1 (stereo unspecified)	Pf growth 48h inconclusive, Pf growth 96h inconclusive (no result: NS1 function inh)
C/C(CC(=O)N(C(C)C)C(C)C)=N\NC(=O)COc1ccc(Cl)cc1Cl	none (no result: NS1 function inh)
Cn1c(-c2c(N)n(CCc3ccccc3)c3nc4ccccc4nc23)nc2ccccc21	HCV inhibitor inconclusive, Pf growth 96h 5.2µM (no result: Pf growth 48h)
CN(Cc1ccccc1)N=Nc1ccccc1	none (no result: HCV inhibitor, Pf growth 48h, Pf growth 96h, SARS PLpro yeast, NS1 function inh)
Cc1nn(C)c(C)c1NC(=O)COc1ccc(Cl)cc1	HCV inhibitor 11µM (no result: NS1 function inh)
O=C(NNC(=S)NC(=O)c1cccnc1)c1ccc(Cl)cc1	HCV inhibitor inconclusive, Pf growth 48h inconclusive
O=C(Nc1ccccc1Br)c1cc(=O)c2ccccc2o1	none
Cc1ccccc1NC(=O)NCCCN1CCN(c2ccccc2)CC1	Pf growth 96h 2.3µM (no result: Pf growth 48h)
COc1ccc(N2Cc3cccc(C(=O)NC(C)CCc4ccco4)c3C2=O)cc1 (stereo unspecified)	Pf growth 96h 12µM (no result: Pf growth 48h)
CCCCC1=CC2=CC(=O)C(C)(OC(=O)CC)C(=O)C2=CN1CCc1c[nH]c2ccccc12 (stereo unspecified)	HCV inhibitor inconclusive, Pf growth 48h 8.3µM, Pf growth 96h 10µM, NS1 function inh inconclusive
COc1cccc(C(=O)Nn2cnnc2)c1OC	Pf growth 96h 2.1µM
O=C(Nc1cc(Cl)ccc1O)c1snnc1-c1ccccc1	HCV inhibitor 18µM, Pf growth 48h inconclusive, Pf growth 96h 12µM
Cc1[nH]c2ccccc2c1/C=N/NC(=O)c1cc(-c2cccs2)[nH]n1	HCV inhibitor 11µM, Pf growth 96h inconclusive
CC(=O)c1c(C)[nH]c(C(=O)Nc2ccc(C)c(S(=O)(=O)Nc3ccc(C)cc3C)c2)c1C	HCV inhibitor 25µM, Pf growth 48h 13µM, Pf growth 96h inconclusive
Cc1oc2c(C)c3oc(=O)c(CCC(=O)N4C[C@H]5C[C@@H](C4)c4cccc(=O)n4C5)c(C)c3cc2c1C	Pf growth 48h inconclusive, Pf growth 96h 11.7µM
CC1Cc2c([nH]c3ccccc23)C(=O)N1 (stereo unspecified)	HCV inhibitor inconclusive, Pf growth 96h 9.28µM
Nc1nonc1-n1nnc(C(=O)N/N=C/c2ccc3c(c2)OCO3)c1CSc1ccccc1	none
O=C(C1CC(=O)N(c2ccc(Cl)cc2)C1)N1CCOCC1 (stereo unspecified)	none
CCN(CC)CCNC(=O)c1ccc(NC(=O)c2ccccc2-c2ccc(C(F)(F)F)cc2)cc1	HCV inhibitor inconclusive, Pf growth 48h 13µM, Pf growth 96h 9.3µM
O=C(Nc1nc2cc3c(cc2s1)OCO3)c1ccco1	none
O=P(O)(COc1ccccc1)COc1ccccc1	Pf growth 96h 13µM
COC(=O)c1ccc(C(c2c(C)n(C)n(-c3ccccc3)c2=O)c2c(C)n(C)n(-c3ccccc3)c2=O)cc1	Pf growth 48h inconclusive, Pf growth 96h 6.6µM
COc1ccc(/C=N/n2cnnc2)cc1COc1ccccn1	Pf growth 96h 2.1µM
CS(=O)(=O)/C(C#N)=C/c1cccn1S(=O)(=O)c1ccccc1	Pf growth 96h inconclusive
O=C(Nc1cc(S(=O)(=O)Nc2ccc(Cl)cc2)ccc1N1CCCCC1)c1ccc(F)cc1Cl	HCV inhibitor inconclusive, Pf growth 48h inconclusive, Pf growth 96h 6.57µM
CC(=O)Nc1nnc(S(=O)(=O)N2CCN(c3ccc(Cl)cc3[N+](=O)[O-])CC2)s1	none

Screening data: PubChem BioAssay, National Center for Advancing Translational Sciences (NCATS)
